HEK293 tox: Cytotoxic Profiling in HEK 293 Cell Line of Diverse Libraries Using Quantitative High-Throughput Screening | HEK 293 viability, ATP luminescence (CellTiter-Glo), 48-72 h | Potency, µM (highest dose often 115 µM), without a hit: at the top dose activity change, negative = cytotoxicity, hits mostly inhibitors | actives 6.6% (n = 94,000); note: nearly all actives have a fitted effect of over 60% in size
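HEK 293 seeded at 250 cells/well receive compound via pintool. After 48 or 72 hr at 37 degree Celsius, 5% CO2 and 95% humidity, CellTiter-Glo is dispensed and luminescence read following 10 min at room temperature.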
hNpr1 antagonist: Natriuretic polypeptide receptor (hNpr1) antagonism - Primary qHTS; Atrial natriuretic peptide receptor 1 (Homo sapiens), P16066; HEK293 hNpr1 GloSensor cGMP, ANP-stimulated luminescence; Potency, µM (top dose mostly 46.3 µM), for inactives: at the highest dose activity change, negative = inhibition, actives largely listed as inhibitors; actives 1.6% (n = 76,000); AID 1347048, 2019; calls by dose curve; note: nearly all actives have a fitted effect of over 60% in size
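HEK293 cells stably expressing human Npr1 and cGMP GloSensor pGS-40F, loaded 2 h with 2% GloSensor reagent, given compound 30 min at room temperature. Luminescence read before and 20 min after 0.1 nM hNppA.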
FLuc inh: Firefly luciferase inhibition profiling of diverse chemical library using quantitative high-throughput screening; Luciferin 4-monooxygenase (Photinus pyralis), P08659; purified P. pyralis luciferase, luminescence, biochemical; Potency, µM (series often up to 115 µM), actives largely listed as inhibitors; actives 2.5% (n = 76,000); note: nearly all actives have a fitted effect of over 65% in size
Target sequence (P08659 whole entry, looked up): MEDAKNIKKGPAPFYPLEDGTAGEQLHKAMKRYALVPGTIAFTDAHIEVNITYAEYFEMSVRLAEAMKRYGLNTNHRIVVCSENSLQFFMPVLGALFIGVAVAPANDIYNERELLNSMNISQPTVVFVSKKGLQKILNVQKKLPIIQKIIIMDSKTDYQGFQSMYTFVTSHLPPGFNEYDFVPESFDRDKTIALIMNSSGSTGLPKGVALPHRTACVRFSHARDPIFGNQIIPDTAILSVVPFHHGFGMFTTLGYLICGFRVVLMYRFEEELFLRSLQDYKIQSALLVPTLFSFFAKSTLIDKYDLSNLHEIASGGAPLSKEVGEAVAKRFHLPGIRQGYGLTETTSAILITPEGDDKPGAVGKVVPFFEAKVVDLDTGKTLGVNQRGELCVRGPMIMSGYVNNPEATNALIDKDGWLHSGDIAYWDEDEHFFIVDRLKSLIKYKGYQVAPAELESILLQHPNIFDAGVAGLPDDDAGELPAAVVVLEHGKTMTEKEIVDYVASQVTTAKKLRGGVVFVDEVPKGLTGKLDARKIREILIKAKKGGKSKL
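Inhibitors were tested against purified firefly luciferase in a biochemical, low-substrate format (both substrates at 10uM) and luminescence measured with a CCD imager.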
SNCA viab count: GF-AFC viability counterscreen for inhibitors of alpha-synuclein gene (SNCA) expression; HEK-293-SNCA-luc viability, GF-AFC fluorescence, 24 h; Potency, µM (highest dose often 57.1 µM), for inactives: at the top dose activity change, negative = cytotoxicity, usual class: cytotoxic; actives 0.12% (n = 150,000); AID 1671193, 2021;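 note: 0% = DMSO-treated cells and -100% = medium-only wells without cells; nearly all actives have a fitted effect of over 30% in size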
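HEK-293-SNCA-luc cells (1500/well) plated 24 h, then exposed 24 h to a dilution series; GF-AFC added 30 min at 37C, fluorescence 405/540 nm; normalised to medium-only and DMSO wells, Hill fit.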
SNCA expr inh: Primary qHTS assay for inhibitors of alpha-synuclein gene (SNCA) expression | HEK-293 SNCA-luciferase knock-in, luminescence, 24 h | Potency, µM (series often up to 57.2 µM), for inactives: at the highest dose activity change, negative = inhibition, actives largely listed as inhibitors | actives 0.17% (n = 140,000);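 note: plate controls were DMSO cells for no effect and cell-free wells for full effect; nearly all actives have a fitted effect of over 45% in size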
3T3 cytotox: Cytotoxic Profiling in NIH 3T3 Cell Line of Diverse Libraries Using Quantitative High-Throughput Screening; actives 4.3% (n = 94,000); NIH 3T3 viability, CellTiter-Glo ATP luminescence, 48-72 h; AID 1345082, 2018; Potency, µM (highest dose often 96.7 µM), without a hit: top-dose activity change, negative = cytotoxicity, actives largely listed as inhibitors; note: nearly all actives have a fitted effect of over 55% in size
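Cytotoxicity is measured as loss of cellular ATP: NIH 3T3 cells (400/well) are exposed to compound for 48 or 72 hr at 37 °C, then CellTiter-Glo luminescence is imaged after 10 min at room temperature.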
The depositor's hits bear a star; i = inactive; u = inconclusive; x = not tested or not shown; ! = a repeat was not active; [ ] = remark or other dose. Most compounds without a hit are left out; they make up all but 7.4% or so of the library. Unless noted, calls come from the whole dose curve; as a rule, active = well fitted curve in the direction sought with a large enough effect; inconclusive = small, poorly fitted or top-dose-only effect, or another doubt; inactive = no such curve, though single readings can be large; an effect the other way counts as inactive or inconclusive. Unless noted, % is set by controls: 0 for no effect and ±100 for the full control effect; potency is the fitted concentration of half-maximal effect.

SMILES | HEK293 tox | hNpr1 antagonist | FLuc inh | SNCA viab count | SNCA expr inh | 3T3 cytotox
O=C(c1ccc(Cl)nc1)N1CCC2(CC1)CC(c1cccc(C(F)(F)F)c1)=NO2 | 35µM*! | x | x | x | x | u
O=C(C1CCCC1)N1CC2(CCCN(Cc3c[nH]c4ccccc34)C2)Cc2ccccc21 (stereo not given) | 22µM* | x | x | u | u | 25µM*
CC(=O)Nc1ccc(NC(=O)CN2C(=O)NC3(CCC(C)CC3)C2=O)cc1 (stereo not given) | -6% | 0% | i | -14% | -9% | -1%
Cc1ccc(NC(=O)C2(c3ccc4c(c3)OC(F)(F)O4)CC2)nc1-c1cccc(C(=O)O)c1 | x | x | x | u | 0.076µM* | x
COC1CCN(C(=O)Cc2c[nH]c3ncc(-c4cnn(C)c4)cc23)CC1 | u | 6%[70.6 µM] | i | -9%[87.6 µM] | 1%[87.6 µM] | 45µM*
CC(C)(C)CN1CCOC[C@H]1c1ncc(-c2ccc(Cl)cc2)[nH]1 | 79µM* | -18%[70.6 µM] | i | 1%[87.6 µM] | 4%[87.6 µM] | 89µM*
COc1ccc(Nc2ccnc(N3CCCC(C(=O)NCCc4ccccc4F)C3)n2)cc1 (stereo not given) | 22µM* | x | x | u | -17% | u
CCc1cc(C(=O)N2CCCC(c3nnc(Cn4ccnc4)n3C)C2)ccn1 (stereo not given) | -6% | 3% | i | u | -1% | 0%
O=C(c1cc(-c2cccc(C(F)(F)F)c2)c2nncn2n1)N1CCCC1 | 2% | x | x | 12% | -14% | -8%
OCC1(Cc2cccc(Cl)c2)CCCNC1 (stereo not given) | 0% | 5% | i | -11% | 0% | -7%
Cc1nnc(-c2cc(-c3cccc(N(C)C)c3)ccn2)n1Cc1ccncc1 | 1%[172 µM] | 0%[70.6 µM] | i | 2%[87.6 µM] | 7%[87.6 µM] | u
COc1ccc(CN2C(=O)COC[C@H]2C(=O)Nc2ccc(OC)c(C(F)(F)F)c2)cc1 | 45µM* | u | i | -2% | -22% | u
COc1ccc(C2Cn3cnc(C(=O)N4CCC(C(=O)NCc5ccccc5)CC4)c3CO2)cc1 (stereo not given) | 10% | -4% | i | 0% | 1% | i
O=C(NCCc1cccs1)c1cccc2c1CCN2C(=O)Nc1ccccc1 | u | -20% | 16µM* | u | u | u
O=C(NCCc1ccccc1)C1CCc2nnc(-c3cccc(C(F)(F)F)c3)n21 (stereo not given) | -28% | x | x | -1% | 10% | u
CCc1ccccc1OCCN1CCN(c2ccc(C#N)cc2)C(=O)C1 | u | -11% | i | -3% | -21% | u
CNC(=O)C1CCCN1Cc1cccc(-c2ccc(C)c(Cl)c2)c1 (stereo not given) | 25µM* | x | x | x | x | 35µM*
COC(=O)NC1CCN(Cc2cccc(-c3ccccc3OC)c2)CC1 | u | x | x | 12% | 8% | -27%
Cc1ccc(C)c(NC(=O)c2nc(S(=O)(=O)Cc3ccc(F)cc3)ncc2Cl)c1 | x | x | x | 2% | 41% | x
Cn1ncc2c(C(=O)NCCc3ccccc3F)cc(-c3ccsc3)nc21 | -3% | x | x | -10% | -16% | -10%
COCc1noc(CCNC(=O)c2cc(S(N)(=O)=O)ccc2F)n1 | -3% | 1% | i | -1% | 8% | -1%
COc1ccc(NC(=O)Nc2ccc(C)n(CC(=O)Nc3ccc(C)c(C)c3)c2=O)cc1 | u | -15% | 0.71µM* | 1% | 63% | -28%
CN1CC(=O)N(c2ccccc2F)Cc2c(NCCc3ccccc3)ncnc21 | 45µM* | 0% | i | -22% | -19% | u
COc1ccc(-c2nnc(SCC(=O)Oc3cc(C)ccc3C)o2)cc1 | x | x | x | -11% | 20% | x
Clc1cc(NCCOc2ccccc2)n2nccc2n1 | u | -30%[70.6 µM] | u | 6%[87.6 µM] | 36%[87.6 µM] | u
SMILES | HEK293 tox | hNpr1 antagonist | FLuc inh | SNCA viab count | SNCA expr inh | 3T3 cytotox
CCCCOc1c(CNC(C)c2ncccc2C)cccc1OC (stereo not given) | 40µM* | -13% | i | -21% | -20% | 28µM*
COc1ccc(F)cc1-c1ccc(CN2CCCCC2C(=O)NCc2ccccc2)cc1 (stereo not given) | 32µM* | x | x | x | x | u
CNC(=O)c1cc2cc(-c3c(C)noc3C)nc(-c3ccccc3C)c2o1 | u | 0%[70.6 µM] | i | -13%[87.6 µM] | 54%[87.6 µM] | 11µM*
CS(=O)(=O)N1CCC2(CC1)CN(c1cccc(F)c1)C2c1ccccc1 (stereo not given) | 13µM* | x | x | 1% | -29% | u
CC(C)NC(=O)N1CCN(c2nccc(Nc3ccccc3Cl)n2)CC1 | u | x | x | 13% | -3% | 35µM*
CCN1c2cc(C(=O)Nc3cccc(OC)c3)ccc2C(=O)N2CCCCC21 (stereo not given) | 45µM* | -14% | i | 10%[12.5 µM] | -10% | u
COc1ncc(-c2ccnc(-c3nnc(C)n3CCc3ccccc3)c2)cn1 | -5%[172 µM] | 5%[70.6 µM] | i | 13%[87.6 µM] | -30%[87.6 µM] | 100µM*
CN(C)c1cccc(C(=O)NC2CCN(c3cc(-c4ccccc4)[nH]n3)CC2)c1 | u | -22% | 40µM* | -13% | 79% | u
COc1cccc(CN2CCOC3(CCN(Cc4cccc(Cl)c4)CC3)C2=O)c1 | 79µM* | -19%[70.6 µM] | i | -23%[87.6 µM] | -29%[87.6 µM] | u
Cc1ccccc1CNC(=O)C1(c2ccc(NS(C)(=O)=O)cc2)CCCCC1 | -29% | -1% | i | -4% | -6% | 28µM*
CC(=O)N1CCN(c2nc3c(s2)CC(C(=O)Nc2cc(Cl)ccc2F)CC3)CC1 (stereo not given) | 40µM* | -22% | i | u | u | u

Screening data from PubChem.
